Assay outcomes as filed in PubChem BioAssay.
The list is not random: actives were taken first. Their share in the collection is about 6.8%.
Autofluor 339: intrinsic fluorescence of library compounds, ex339/em460 – biochemical, MLSMR library, data from DPM-DC assay, artefact control, profiling panel | fluorescence fold increase at 10 µM | compound autofluorescence, ex339/em460 nm, NADH buffer; active compounds read high; 1 = no-compound wells, NADH background | hit rate 5.5% among 65,000;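 active means at 10 µM, mean starting fluorescence two-fold or more over control wells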;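 further: signal is the first read of a kinetic run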
NADH enzymes: blocks coupling enzymes of NAD/NADH assays | coupled PK/LDH NADH assays, four targets | IC50, µM (highest dose often 10 µM), for inactives: at the top dose inhibition | hit rate 0.02% among 65,000 | AID 774;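 active means single-dose screening hits from any of four coupled enzyme assays that gave an IC50 when retested across doses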;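 further: the DPM-DC format reads NADH fluorescence rather than 340 nm absorbance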
MK inhibit: S. pneumoniae mevalonate kinase inhibition; purified MK, PK/LDH-coupled NADH absorbance 340 nm; inhibition, % at 10 µM; hit rate 0.48% among 65,000; AID 555;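 active means ranked among the strongest by inhibition in the single 10 µM screen, a fixed top-ranked set picked for dose follow-up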
A340 absorber: compound absorbs light at 340 nm. compound absorbance at 340 nm, fold over control. fold change at 10 µM. 65,000 tested, under 10 active. AID 708;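 active means at 10 µM dose, initial 340 nm absorbance at least 2 fold that of control wells; inactive means change under 2 fold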;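 further: initial absorbance extrapolated from kinetic A340 decline of NADH oxidation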
Spn DPM-DC inh: S. pneumoniae DPM-DC inhibition; AID 556; purified DPM-DC, PK/LDH coupled NADH fluorescence; hit rate 0.49% among 65,000; calls only at 10 µM;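 active means the 320 compounds with the highest percent inhibition in the single-dose primary screen, excluding strongly autofluorescent ones, cut at about 32% in these data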;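 further: kinetic rate of NADH fluorescence loss reporting ADP formed by the decarboxylase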
PMK inhibit: blocks S. pneumoniae phosphomevalonate kinase. purified PMK, PK/LDH-coupled NADH absorbance 340 nm. inhibition, % at 10 µM. hit rate 0.49% among 65,000. AID 539;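 active means top-ranked compounds by inhibition in the single 10 µM screen, taking a fixed number of the strongest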;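 further: 0% = full reaction with DMSO carrier and 100% = background rate without enzyme reaction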
Active calls of the source: *; i = inactive; . = not tested or not shown; + = active, no number.

SMILES	Autofluor 339	NADH enzymes	MK inhibit	A340 absorber	Spn DPM-DC inh	PMK inhibit
Cc1cc(Nc2nc3c(c(=O)n(C)c(=O)n3C)n2C)n(-c2ccccc2)n1	1.1	8%	0	1	i	21
COc1ccc(CC(=O)Nc2ccc(N3CCN(c4ccc(OC)cc4)CC3)c(C#N)c2)cc1	2.2*	12%	6	0.99	i	12
Cc1cc(C(=O)NCCCn2ccnc2)cs1	1.1	4%	6	1	i	4
COC(=O)CCN(C(=O)C1C2CC3CC(C2)CC1C3)c1ccccn1 (centres undefined)	1.1	9%	5	0.97	i	22
COc1ccc(CCNC(=O)c2cc3c(=O)n4cccc(C)c4nc3n(Cc3ccncc3)c2=N)cc1	1.6	4%	3	1	i	10
O=C(Nc1ccc(-c2noc(CCc3ccccc3)n2)cc1)c1cccnc1	1.1	3%	9	1.1	i	0
COc1ccc(-c2cc3ccccc3oc2=O)cc1NC(=O)c1ccc(Br)o1	3.8*	1%	2	1.2	.	0
Cc1c(Cl)cccc1Nc1ccccc1C(=O)O	1	2%	5	1	i	10
CC1(C)Cc2nc(N)c(C(=O)NCCO)cc2CO1	2.3*	4%	2	1.1	.	5
Cc1cccc(CSC2=NCCN2C(=O)c2ccc(Br)o2)c1	1.1	6%	18	1	i	0
CCOC(=O)N1CCC(NC(=O)c2cc(C)c3c(C)nn(-c4ccccc4)c3n2)CC1	1.5	6%	3	1	i	15
O=C(Nc1ccc2nc(-c3ccco3)c(-c3ccco3)nc2c1)N1CCCCCC1	2.7*	19%	16	1.1	+	9
CCCCC(=O)Nc1cccc(-c2nn3c(C)nnc3s2)c1	1.1	5%	11	1.1	i	4
Cc1nc2c(c(=O)n1Cc1ccccc1Cl)c1nc3ccccc3nc1n2Cc1ccco1	2.3*	7%	13	1.1	i	7
CC(=O)c1sc(NC(=O)c2ccc(Cn3cc(Br)cn3)o2)nc1C	1.1	3%	4	1.1	i	6
CCCOC(=O)CSC1=C(C#N)C(c2ccccc2OC)C(C#N)C(=O)N1 (centres undefined)	1.1	3%	7	1	i	2
COc1ccc(-c2cnn(-c3ccccc3)c2N)cc1OC	1.1	2%	5	1.1	i	2
CCCCn1ccc(=O)c2c(C(F)(F)F)nccc21	1.1	4%	12	1.1	i	0
COc1ccc(-n2c(=O)c3c4c(sc3n(CC(=O)NCc3ccco3)c2=O)CCC4)c(OC)c1	1.1	22%	63*	1	i	3
CCCCCCc1cc2cc(C(=O)NC)c(=N)oc2cc1O	2.3*	6%	5	1	.	6
c1cncc(-c2nc(Oc3ccc(-c4nnco4)cc3)c3c4c(sc3n2)CCCC4)c1	2.1*	6%	0	1	.	12
Cn1c(C(=O)NCC2CCCO2)cc2c(=O)n3ccccc3nc21 (centres undefined)	5*	9%	9	1.1	.	9
O=C1CCCC(O)=C1C1C2=C(CCCC2=O)Oc2ccccc21 (centres undefined)	1	3%	6	1	i	4
Nc1ccc(C(=O)OCc2nc3ccccc3[nH]2)cc1	1	6%	0	1	i	16
CCC(C)NC(=O)c1ccccc1NC(=O)CN1C(=O)c2ccccc2S1(=O)=O (centres undefined)	1.1	2%	3	1	i	1
SMILES	Autofluor 339	NADH enzymes	MK inhibit	A340 absorber	Spn DPM-DC inh	PMK inhibit
CN(C)c1oc(-c2ccccc2Cl)nc1C#N	2.7*	3%	5	1.1	i	11
O=C(Cn1ncn2c(cc3ccccc32)c1=O)NCCC1=CCCCC1	1.2	6%	1	1	i	10
COc1ccc(-c2onc3ccc(Cl)cc23)cc1OC	1.5	3%	5	1.1	i	3
CCc1c(C)c2cc(Cl)c(O)c(CN3CCCCC3)c2oc1=O	2.3*	4%	0	1.1	.	8
CC(C)(C)c1ccc(C(=O)C=[N+]=[N-])cc1	1.1	7%	5	1	i	17
Cc1cc(C)nc(SCC(=O)Nn2cnnc2)n1	1	6%	6	0.97	i	11
COc1ccc2[nH]c(=O)c(CN(Cc3ccc(C)cc3)Cc3nnnn3CC3CCCO3)cc2c1 (centres undefined)	2.1*	15%	12	1.1	i	13
Cc1cccn2c(=O)c3cc(C(=O)NCCCN4CCOCC4)n(C)c3nc12	2.1*	2%	3	1.1	.	0
COC(=O)CCSCc1cn2cc(Cl)ccc2n1	1	2%	0	0.99	i	14
CC(=O)c1cc2cc(O)ccc2o1	4.4*	10%	8	1.1	.	11
Cc1oc2c(CN(C)C)c(O)ccc2c(=O)c1-c1ccc2ccccc2n1	1.1	1%	4	1.2	i	0
CN1CCN(Cc2c(O)ccc3c(=O)c(Oc4ccccc4Cl)c(C(F)(F)F)oc23)CC1	1.2	9%	15	1.1	i	13
CC1CCc2c(sc(NC(=O)c3noc4c3CCCC4)c2C(N)=O)C1 (centres undefined)	4.8*	3%	6	1.1	.	0
CCCOC(=O)Cc1n[nH]c(=O)[nH]c1=O	0.55	20%	5	0.96	+	10
Cc1ccc2nc(NC(=O)c3ccc(Cl)s3)sc2c1	2.1*	3%	1	1.1	.	5
O=C1CN(C(=O)COC(=O)CCC(=O)c2ccc3c(c2)OCCO3)c2ccccc2N1	1.2	5%	0	1	i	16
O=C(NCC1CCCO1)C1CC(=O)N(C2CCCCCC2)C1 (centres undefined)	1	9%	0	1	i	27*
Cc1nc2ccc(C(=O)O)cc2c2c1CC(C)S2 (centres undefined)	3*	2%	9	1	.	3
COC(=O)c1cc(-c2c(C)oc3cc(OC)ccc3c2=O)c(C)o1	1.1	9%	8	1	i	19
O=C(C1CC1)N1CCc2cc(Br)cc(S(=O)(=O)NCC3COc4ccccc4O3)c21 (centres undefined)	1.1	5%	11	1	i	0
CN(C)C(CNC(=O)CSc1nnc(-c2ccco2)o1)c1ccccc1 (centres undefined)	1.1	4%	0	1	i	11
CCN1CCN(CC(=O)NC2CCCCC2)C(=O)C1=O	1.1	6%	7	1	i	10
C=COCCNC(=O)C1CC(=O)N(c2ccc(C)cc2)C1 (centres undefined)	1.1	7%	4	0.99	i	11
CCOc1ccc2[nH]c(=O)c(CN(Cc3ccc(C)cc3)C(=O)N3CCCC3)cc2c1	2.6*	9%	0	1	i	11
Cc1ccc(C(C(=O)NC2CCCC2)N(Cc2cccnc2)C(=O)c2snc(C(N)=O)c2N)o1 (centres undefined)	2.6*	13%	9	1.1	i	7
CCOC(=O)c1c(NC(=O)OC)sc2c1CCC2	1.1	1%	2	0.99	i	2
